Results taken from PubChem BioAssay (Tox21).
Values joined by “and” are separate entries in the source; they are usually repeats but may differ in a detail not shown here. Equal values may be shown once. Records with an inconclusive call do not appear. Some compounds were tested as several samples or in several runs, with calls that do not always agree. Active and inactive are the calls of the source. Unless noted, calls come from the whole dose curve; as a rule, active = well fitted curve in the direction sought with a large enough effect in the repeat runs; inconclusive = weak or mixed curves; inactive = no such curve, though single readings can be large; an effect the other way counts as inactive or inconclusive.

Key:
[1] = qHTS assay to identify small molecule agonists of H2AX - cell viability counter screen (AID 1224847; calls by dose curve; note: nearly all actives have a fitted effect of over 30% in size; note: potency is the fitted concentration of half-maximal effect)
In short: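 CHO-K1 wt, 1000 cells/well, o/n 37C; cpds 15 conc, 3 h 37C, 0.76% DMSO; CellTiter-Glo, 30 min RT, luminescence.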

[2] = qHTS RealTime-Glo MT Cell Viability Assay in HepG2 cells - 24 hour (AID 1224867); note: nearly all actives have a fitted effect of over 50% in size
In short: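 Viability was tracked continuously by NanoLuc luminescence from prosubstrate reduced by living HepG2 cells, at successive time points over 40 h of compound exposure. Cells with reagent were preincubated 5 h at 37 °C before compound addition.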

[3] = qHTS RealTime-Glo MT Cell Viability Assay in HEK293 cells - 32 hour (AID 1224868); note: nearly all actives have a fitted effect of over 50% in size; note: potency is the fitted concentration of half-maximal effect
In short: (§1)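 Viability tracked continuously by luminescence as live cells reduce a prosubstrate for NanoLuc; HEK293 cells preincubated 5 h, compound-treated at 37 C, and read at 0, 8, 16, 24, 32 and 40 h.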

[4] = A CellTox Green Cytotoxicity Assay to monitor cytotoxicity in HEK293 cells - 0 hour (AID 1224869); note: nearly all actives have a fitted effect of over 50% in size; note: potency is the fitted concentration of half-maximal effect
In short: (§2)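 Cells (HEK293, 600/well) and dye reagent are dispensed together. After 5 h at 37 C, 23 nL compound is pinned in. Plates stay at 37 C for 40 h with fluorescence read at 0h, 8h, 16h, 24h, 32h and 40h.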

[5] = qHTS RealTime-Glo MT Cell Viability Assay in HepG2 cells - 40 hour (AID 1224870); note: nearly all actives have a fitted effect of over 50% in size
In short: (§3)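 Real-time viability: cells seeded at 600 per well together with NanoLuc and cell-permeant prosubstrate, compounds added after 5 h incubation. Luminescence tracked at 0, 8, 16, 24, 32 and 40 h of exposure.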

[6] = A CellTox Green Cytotoxicity Assay to monitor cytotoxicity in HEK293 cells - 40 hour (AID 1224871); note: nearly all actives have a fitted effect of over 45% in size; note: potency is the fitted concentration of half-maximal effect
In short: as §2

[7] = qHTS RealTime-Glo MT Cell Viability Assay in HEK293 cells - 16 hour (AID 1224872)
In short: as §1

[8] = qHTS RealTime-Glo MT Cell Viability Assay in HepG2 cells - 8 hour (AID 1224873); note: nearly all actives have a fitted effect of over 55% in size
In short: as §3

[9] = qHTS assay to identify small molecule antagonists of the estrogen related receptor (ERR) signaling pathway from Tox21 library (AID 1224848); note: nearly all actives have a fitted effect of over 50% in size; note: potency is the fitted concentration of half-maximal effect
In short: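 ERR cell line, 2,000 cells/well. 6 h settle, then compound (DMSO) added; 18 h at 37 C; ONE-Glo luminescence after 30 min RT.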

[10] = qHTS assay to identify small molecule agonists of the estrogen related receptor (ERR) signaling pathway from Tox21 library (AID 1224849; calls by dose curve; note: nearly all actives have a fitted effect of over 15% in size); conditions: ERR reporter cell line, ONE-Glo luciferase, 18 h; at 92.4 µM (top of the series)
In short: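 Cells carrying the ERR reporter were plated and allowed to settle for 6 h, exposed to library compounds for 18 h at 37 C, then lysed with ONE-Glo and luminescence measured.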
% is set by controls: 0 for no effect and ±100 for the full control effect.

[O-][Cl+2]([O-])O
inactive: Potency [1] | outcome [2] | Potency [3] | Potency [4] | outcome [5] | Potency [6] | outcome [7] | outcome [8]

CC(C)OC(=O)Nc1cccc(Cl)c1
inactive: Potency [9] | activity change, positive = activation [10] 3.6% | outcome [2] | Potency [3] | Potency [4] | outcome [5] | Potency [6] | outcome [7] | outcome [8]

C#CC(C)(C)NC(=O)c1cc(Cl)cc(Cl)c1
inactive: Potency [1] | outcome [2] | Potency [3] | Potency [4] | outcome [5] | Potency [6] | outcome [7] | outcome [8]

CCNc1nc(NC(C)(C)C)nc(SC)n1
active: Potency [3] 43.1 µM
inactive: Potency [1] | outcome [2] | Potency [4] | outcome [5] | Potency [6] | outcome [7] | outcome [8]

CC(C)C#N
inactive: Potency [1] | outcome [2] | Potency [3] | Potency [4] | outcome [5] | Potency [6] | outcome [7] | outcome [8]

c1ccc(-c2ccccc2)cc1
inactive: Potency [1] | outcome [2] | Potency [3] | Potency [4] | outcome [5] | Potency [6] | outcome [7] | outcome [8]

CCOP(OCC)OCC
inactive: Potency [1] | outcome [2] | Potency [3] | Potency [4] | outcome [5] | Potency [6] | outcome [7] | outcome [8]

O=[N+]([O-])c1ccc(Oc2ccc(Cl)cc2Cl)cc1
inactive: Potency [9] | activity change, positive = activation [10] -5.45% and -4.04% | outcome [2] | Potency [4] | outcome [5] | Potency [6] | outcome [8]

Cc1cc(Cl)ccc1O
inactive: outcome [2] | Potency [3] | Potency [4] | outcome [5] | Potency [6] | outcome [7] | outcome [8]

Nc1c(Cl)c(Cl)nc(C(=O)O)c1Cl
inactive: Potency [1] | outcome [2] | Potency [3] | Potency [4] | outcome [5] | Potency [6] | outcome [7] | outcome [8]

CCCCCCCCCCCC#N
inactive: Potency [1] | outcome [2] | Potency [3] | outcome [5] | outcome [7] | outcome [8]
inactive and 45.2 µM (active): Potency [4]
inactive and 40.3 µM (active): Potency [6]

C1CN2CCN1CC2
inactive and 17.4 µM (active): Potency [6]
inactive: Potency [1] | outcome [2] | Potency [3] | outcome [5] | outcome [7] | outcome [8]
inactive and 21.9 µM (active): Potency [4]

CCNc1nc(NC(C)C)nc(SC)n1
inactive: Potency [1] | outcome [2] | Potency [3] | Potency [4] | outcome [5] | Potency [6] | outcome [7] | outcome [8]

O=c1n(Cl)c(=O)n(Cl)c(=O)n1Cl
inactive: Potency [1] | outcome [2] | Potency [3] | Potency [4] | outcome [5] | Potency [6] | outcome [7] | outcome [8]

CCCCCOC(=O)c1ccccc1C(=O)OCCCCC
inactive: Potency [1] | outcome [2] | Potency [3] | Potency [4] | outcome [5] | Potency [6] | outcome [7] | outcome [8]

CC(C)(C)OOC(=O)c1ccccc1
inactive: Potency [1] | outcome [2] | Potency [3] | Potency [4] | outcome [5] | Potency [6] | outcome [7] | outcome [8]

CC(C)(C)C(O)(CCc1ccc(Cl)cc1)Cn1cncn1 (stereo unspecified)
active: Potency [9] 61.9 µM and 61.1 µM | Potency [3] 49.6 µM and 49 µM
inactive: activity change, positive = activation [10] -48.6% and -40.4% | outcome [2] | Potency [4] | outcome [5] | Potency [6] | outcome [8]

O=NN1CCCC1
inactive: Potency [1] | outcome [2] | Potency [3] | Potency [4] | outcome [5] | Potency [6] | outcome [7] | outcome [8]

CN(C)[C@@H]1C(=O)C(C(N)=O)=C(O)[C@@]2(O)C(=O)C3=C(O)c4c(O)cccc4[C@@](C)(O)[C@H]3C[C@@H]12
inactive: Potency [1] | outcome [2] | Potency [3] | Potency [4] | outcome [5] | Potency [6] | outcome [7] | outcome [8]

NCC(O)c1ccc(O)cc1 (stereo unspecified)
inactive: Potency [1] | outcome [2] | Potency [3] | Potency [4] | outcome [5] | Potency [6] | outcome [7] | outcome [8]

c1ccc(OP(Oc2ccccc2)Oc2ccccc2)cc1
inactive: Potency [1] | outcome [2] | Potency [3] | Potency [4] | outcome [5] | Potency [6] | outcome [7] | outcome [8]

CCCC1COC(Cn2cncn2)(c2ccc(Cl)cc2Cl)O1 (stereo unspecified)
inactive: outcome [2] | Potency [4] | outcome [5] | outcome [8]
active: Potency [1] 115 µM | Potency [3] 22.3 µM and 24.5 µM

CCOP(=S)(OCC)SCCSCC
inactive: Potency [1] | outcome [2] | Potency [3] | Potency [4] | outcome [5] | Potency [6] | outcome [7] | outcome [8]

COP(N)(=O)SC (stereo unspecified)
inactive: Potency [1] | outcome [2] | Potency [3] | Potency [4] | outcome [5] | Potency [6] | outcome [7] | outcome [8]

Cc1ccccc1O
inactive: Potency [1] | outcome [2] | Potency [3] | Potency [4] | outcome [5] | Potency [6] | outcome [7] | outcome [8]

CCCCCCCCCl
inactive: Potency [1] | outcome [2] | Potency [3] | Potency [4] | outcome [5] | Potency [6] | outcome [7] | outcome [8]

CCCCN(CCCC)SN(C)C(=O)Oc1cccc2c1OC(C)(C)C2
inactive: outcome [2] | Potency [4] | outcome [5] | Potency [6] | outcome [8]

CC(Oc1ccc(Cl)cc1Cl)C(=O)O (stereo unspecified)
inactive: Potency [1] | outcome [2] | Potency [3] | Potency [4] | outcome [5] | Potency [6] | outcome [7] | outcome [8]

O=NN1CCCCCCC1
inactive: Potency [1] | outcome [2] | Potency [3] | Potency [4] | outcome [5] | Potency [6] | outcome [7] | outcome [8]
